This test deals with ZNF721 DBD2 (Homo sapiens, UniProt Q8TF20-2 395-923). The experiment in a line: HT-SELEX; 20 mM HEPES pH 7, 140 mM KCl, 5 mM NaCl, 1 mM K2HPO4, 2 mM MgSO4, 100 uM EGTA, ZnSO4, 0.1% Tween20; room temperature, 1 h; high values mean tight binding. Particulars: protein: ivt; tags: eGFP (N-terminal); dsDNA, one strand shown. In outline:
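Full-length or DNA-binding-domain forms of a tagged transcription factor were produced in HEK293 lysate or cell-free extract and immobilised on beads. Incubation with a randomized 40-base DNA library ran for 1 h at room temperature in HEPES/KCl low-stringency buffer with Tween20, after which bound DNA was washed, heat-eluted, PCR-amplified over successive cycles and Illumina-sequenced. Binding strength is given as the relative k-mer count in selected reads, higher for tighter binding.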
Chain of ZNF721 DBD2 (Q8TF20 383-911): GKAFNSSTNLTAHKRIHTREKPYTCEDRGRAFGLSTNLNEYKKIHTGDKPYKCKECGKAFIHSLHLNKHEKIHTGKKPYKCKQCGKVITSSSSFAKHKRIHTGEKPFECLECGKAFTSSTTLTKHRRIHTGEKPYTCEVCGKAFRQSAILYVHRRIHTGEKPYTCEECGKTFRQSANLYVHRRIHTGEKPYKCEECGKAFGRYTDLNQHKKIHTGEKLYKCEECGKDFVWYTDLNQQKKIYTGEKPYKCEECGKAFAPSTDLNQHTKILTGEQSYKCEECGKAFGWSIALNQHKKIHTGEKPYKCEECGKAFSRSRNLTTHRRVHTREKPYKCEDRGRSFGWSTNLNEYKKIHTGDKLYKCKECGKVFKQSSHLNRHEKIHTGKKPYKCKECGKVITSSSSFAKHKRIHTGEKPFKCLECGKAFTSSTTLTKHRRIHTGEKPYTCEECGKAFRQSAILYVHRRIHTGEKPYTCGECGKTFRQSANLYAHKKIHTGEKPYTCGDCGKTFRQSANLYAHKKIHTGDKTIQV
Sequence CCCCTACCCC gave a binding signal of 0.00384 relative 10-mer count. For AAAAAAAAGA, the binding signal was 0.0612 relative 10-mer count.

CTCCCACCCC: the binding signal amounted to 0.00455 relative 10-mer count. The value for CCCCCCCCTC was 0.00324 relative 10-mer count; that for CCACCCACAC was 0.00635 relative 10-mer count; that for CTCCCCCCGC was 0.00144 relative 10-mer count. The sequence CCCCCTCCAC came in with a binding signal of 0.00479 relative 10-mer count. Take CCCTCACCAC: the binding signal was 0.00587 relative 10-mer count. Consider CCGCCCCCGC, for which the binding signal is 0.0018 relative 10-mer count.

For the sequence CCGTCCCACC, the binding signal was determined as 0.00312 relative 10-mer count. The sequence AAAAGGCATA came in with a binding signal of 0.116 relative 10-mer count.

AAAGAAGCTA had a binding signal of 0.00132 relative 10-mer count. GCTTTTTTCC: the binding signal was 0.0308 relative 10-mer count.

The sequence AGGGGGGCGG came in with a binding signal of 0.0012 relative 10-mer count. In turn, ACCCCACCAC came in with a binding signal of 0.00407 relative 10-mer count. In turn, TCCCCCACCA yielded a binding signal of 0.00407 relative 10-mer count.

CACCCCGACC came in with a binding signal of 0.00216 relative 10-mer count. CCCCCGCCGC came in with a binding signal of 0.00168 relative 10-mer count. CCCCCACCCA showed a binding signal of 0.00348 relative 10-mer count.

As for CCCACGCCCC, the binding signal worked out at 0.00384 relative 10-mer count. AGCTTTTTTC displayed a binding signal of 0.00467 relative 10-mer count. Consider GAAAAAAACA, for which the binding signal stood at 0.165 relative 10-mer count. Sequence ATGGGGTGGG yielded a binding signal of 0.00551 relative 10-mer count. The sequence ACCCCCACAC showed a binding signal of 0.00527 relative 10-mer count.

The sequence ACCCCCCACC showed a binding signal of 0.00491 relative 10-mer count. The value for GCACCCCCAC was 0.0174 relative 10-mer count.

CACCGCCCCC: the binding signal stood at 0.003 relative 10-mer count. AAAAGCAGTA showed a binding signal of 0.117 relative 10-mer count. As for CCCACCCGAC, the binding signal is 0.00479 relative 10-mer count.

CTTCATACAC gave a binding signal of 0.00132 relative 10-mer count. The sequence CCTCCCCTCC came in with a binding signal of 0.0132 relative 10-mer count. Take CTCCCCTCCC: the binding signal came to 0.00455 relative 10-mer count. The sequence AAAGAAGCGT came in with a binding signal of 0.00348 relative 10-mer count.

Sequence ACCCACCCCA had a binding signal of 0.00515 relative 10-mer count. The sequence CCTACCACCC gave a binding signal of 0.0101 relative 10-mer count. On to ACCCCGCCCC, for which the binding signal came to 0.00192 relative 10-mer count. With CCTCCCACCA, the binding signal was 0.00491 relative 10-mer count.

For CCGCCCCCCC, the binding signal was determined as 0.00192 relative 10-mer count.

Regarding CGACCCCCCC, the binding signal turned out to be 0.0018 relative 10-mer count. Turning to CCACCCCTAC, the binding signal came out at 0.0036 relative 10-mer count.
